Structures are written as SMILES. About 11,000 (3.1%) of roughly 360,000 compounds were called active. Not shown: some 2% with an inconclusive outcome. Cut-off read from the data, not from the text of the source: active = fluorescence intensity above about 16000; inconclusive = no clear call, values can overlap the other calls; inactive = below that. Shown is part of a subset that was picked to be rich in actives.

The nature of this assay: compound fluorescence in toxin protease inhibitor counterscreen, primary screen, artefact control for toxin protease inhibitor project, biochemical, multiplex microsphere, HTS (AID 624483). The following applies: compound autofluorescence counterscreen, microsphere flow cytometry; stronger effect = higher value.
On to `O=C1NC[C@@H](CCCCN2CCN(CCc3ccc(O)cc3)C(=O)C2=O)N(CC2CCCCC2)C1=O`, for which the fluorescence intensity was 6050 (inactive).
In the case of `CNN/C(N=Cc1ccc([N+](=O)[O-])s1)=N\S(=O)(=O)c1cc(C)c(Cl)cc1SCc1ccccc1`, the fluorescence intensity is 3540 (inactive).
Next, `COC(=O)c1ccc(S(=O)(=O)N2CCc3ccccc3C2)cc1`: 3480 (inactive); `CCCc1ccc(C(O)c2ncc(-c3cccc(OC)c3)[nH]2)cc1` (centres undefined): 3420 (inactive).
The result for `CCOc1cccc(-c2nn3c(-c4ccccn4)nnc3s2)c1` reads 16800 (active).
Next, `O=S(=O)(NCCc1ccccc1)c1ccccc1`: 3470 (inactive).
As for `CCOC(=O)C1CCCN(C(=O)c2ccc(N(C)C)cc2)CC1` (centres undefined), the fluorescence intensity is 2830 (inactive).
Next, `CCN(Cc1cc2cc(C)ccc2[nH]c1=O)S(=O)(=O)c1ccccc1`: 16600 (active); `COc1ccc(C(=O)N/N=C2\CCS(=O)(=O)c3ccc(F)cc32)cc1OC`: 4530 (inactive).
As to `CCOc1ccc(OCC)c(NC(=O)CCS(=O)(=O)c2ccc(C)cc2)c1`, the fluorescence intensity was 3840 (inactive).
Next, `O=C(CNC(=O)c1ccccc1)NCC(=O)OCc1ccc(Cl)cc1`: 22400 (active).
The result for `O=C(Nc1ccccn1)C1CCN(S(=O)(=O)c2ccc3c(c2)OCCO3)CC1` reads 4090 (inactive); that for `CCOC(=O)[C@]12CCC=C1N(Cc1cccc3ccccc13)C(=O)[C@H](CC(=O)NCc1cccc(C(F)(F)F)c1)C2`, 4120 (inactive); that for `C#CCOc1ccccc1/C=C1/C(=O)ON=C1C`, 4290 (inactive).
The result for `OC(c1ccccc1)(c1ccccc1)C1CCN(CCCOc2ccccc2)CC1` reads 6640 (inactive).
As to `CCCCNC(=O)CCNC(=O)c1ccc(C(C)(C)C)cc1`, the fluorescence intensity is 20300 (active).
Next, `CC12c3ccccc3C(c3ccccc31)C1C(=O)N(Cc3cccnc3)C(=O)C12` (centres undefined): 10400 (inactive); `O=C(Nc1nnc(Cc2ccccc2)s1)c1cnccn1`: 3990 (inactive); `FC(F)(F)COc1nc(N2CCCCC2)nc(N2CCNCC2)n1`: 2450 (inactive).
The result for `CC1(C)Oc2ccc3ccc(=O)oc3c2/C(=C/NCCO)C1=O` reads 2160 (inactive); that for `COc1ccc(-n2c(C)cc(C(=O)CSc3nnc(-c4cccs4)o3)c2C)cc1`, 18900 (active); that for `CCOCCC(=O)Nc1ccc2c(c1)c(=O)n(C)n2-c1ccc2ccccc2c1`, 4100 (inactive).
With `O=C(NCc1ccccc1)C1c2ccccc2OCC(=O)N1CCCN1CCOCC1` (centres undefined), the fluorescence intensity is 4950 (inactive).
The result for `Cc1nc2ccccc2c2oc(C(=O)NCCCN3CCC(C)CC3)cc12` reads 6790 (inactive).
Next, `Cc1ccccc1S(=O)(=O)NC(=O)C1(C)CCN1C(=O)Cc1ccc(Cl)cc1Cl` (centres undefined): 3450 (inactive); `CCCCNc1nc2c(c(=O)n(C)c(=O)n2C)n1Cc1cccc(OC)c1`: 4560 (inactive).
The result for `C=CCc1cccc2cc(C(=O)N3CCN(C(=O)OCC)CC3)c(=O)oc12` reads 19200 (active).
Regarding `CCOC(=O)[C@]12CCC=C1N(CCC1=CCCCC1)C(=O)[C@H](CC(=O)NCc1ccc(C)o1)C2`, the fluorescence intensity is 5770 (inactive).
Next, `COc1ccc2oc(=N)c(C(=O)Nc3ccc(Br)cc3)cc2c1`: 2900 (inactive); `CC1(C2CC2)NC(=O)N(CC(=O)N2CCN(c3ccccc3F)CC2)C1=O` (centres undefined): 2860 (inactive).
Next, `O=C(CSc1nnc(-c2c[nH]c3ccccc23)o1)c1ccccc1`: 7930 (inactive).
The result for `CC(=O)NC(c1cccs1)c1cc(Br)c2cccnc2c1O` (centres undefined) reads 3590 (inactive); that for `COc1ccc(N2CCN(CCNC(=O)Nc3cc(Cl)ccc3Cl)CC2)cc1`, 3500 (inactive).
For the molecule `COc1cccc(CNC(=O)[C@@H]2CCCN2C(=O)[C@@H]2CCCN2C(=O)c2ccccc2)c1`, the fluorescence intensity was 6440 (inactive).
The result for `CC(=O)Nc1ccc(-c2ccnc3c2CC(C(=O)NC(C)C)O3)cc1` (centres undefined) reads 3750 (inactive); that for `CCC(C)C(CO)NC(=O)/C=C/[C@H]1O[C@@H](n2cnc3c(NC(=O)c4ccccc4)ncnc32)[C@H](O)[C@@H]1O` (some centres undefined), 4240 (inactive); that for `C=CCn1c(CC(=O)Nc2cccc(OC)c2)nnc1SCC(=O)NC1CCCCC1`, 21000 (active).
The result for `COC(=O)c1ccc(OCC(=O)NC(C)(C)C)cc1` reads 2670 (inactive); that for `Cc1ccc(SCc2cc(=O)[nH]c(N3CCCCC3)n2)cc1`, 4420 (inactive); that for `CCCCNC(=O)OC1CC2CC1[C@H]1CCCCN1C2=O` (some centres undefined), 5740 (inactive).
Next, `COc1ccc(C)cc1NC(=O)c1ccc(-c2ccc(C(C)=O)cc2)o1`: 3980 (inactive).
On to `CCCc1c(-c2ccccc2F)ncn1Cc1ccccc1OC`, for which the fluorescence intensity was 6360 (inactive).
The result for `CN(C)N1C(N)=C(C#N)C(c2ccc(Br)cc2)C2=C1CCCC2=O` (centres undefined) reads 4350 (inactive); that for `O=C(CC[C@H]1O[C@@H](n2ccc(=O)[nH]c2=O)[C@H](O)[C@@H]1O)N[C@H](Cc1ccccc1)C(=O)NCCCN1CCCC1=O`, 4310 (inactive).
Take `OC[C@H]1O[C@@H](c2nc(-c3nc(-c4ccc(F)cc4)no3)cs2)[C@H](O)[C@@H](O)[C@H]1O`: the fluorescence intensity was 4000 (inactive).
In the case of `Cc1cc(NC(=O)CSCC(=O)NC(C)c2ccccc2)no1` (centres undefined), the fluorescence intensity was 5020 (inactive).
The result for `COc1cc(NC(=O)C2CC(c3ccccc3O)=NO2)c(OC)cc1Cl` (centres undefined) reads 3150 (inactive); that for `COC(=O)c1ccc(CNC(=O)c2ccc3oc(C(C)C)nc3c2)cc1`, 6320 (inactive); that for `COc1ccc(-c2cc(=O)oc3cc(OC(C)C(=O)NCC4CCC(C(=O)O)CC4)ccc23)cc1` (centres undefined), 6030 (inactive).
The result for `COC(=O)[C@@]1(Cc2ccc(F)cc2)[C@H]2c3cc(C(=O)N(C)C)n(CCc4c[nH]c5ccc(OC)cc45)c3C[C@H]2CN1C(=O)c1ccccc1` reads 6230 (inactive); that for `CCCCNC(=O)c1nc(C2CCN(S(=O)(=O)c3ccc(F)c(F)c3)CC2)oc1-c1cccc(C(F)(F)F)c1`, 5910 (inactive); that for `CCCCn1c(SCC(=O)NCC2CCCO2)nc2ccc(N3CCOCC3)cc2c1=O` (centres undefined), 21100 (active).
Take `Cn1c(NC(=O)c2ccco2)c(-c2ccccc2Cl)c(=O)c2ccccc21`: the fluorescence intensity was 5600 (inactive).
Next, `CS(=O)(=O)N(CC(=O)Nc1ccc(Cl)c(Cl)c1)C1CCCCC1`: 21700 (active); `Cc1ccc(SCCSc2ncccn2)cc1`: 4180 (inactive); `CCOC(=O)C1=C(c2ccccc2)NC(=O)NC1c1cc(OC)c(OC)cc1OC` (centres undefined): 2970 (inactive).
Next, `CC1Oc2ccccc2N(Cc2cccnc2)C1=O` (centres undefined): 22000 (active).
The result for `O=C(Nc1ccccc1C(=O)N1CCCCCC1)c1ccccc1Cl` reads 6360 (inactive).
As for `COc1cccc(-n2c(=O)c3c(C)c(C(=O)N(C)C)sc3n(CC(=O)NCCc3ccc(OC)c(OC)c3)c2=O)c1`, the fluorescence intensity was 4050 (inactive).
The result for `O=c1[nH]cccc1-c1nc2ccccc2n1Cc1ccc(Cl)cc1` reads 4020 (inactive).
The result for `CC(c1ccco1)N(C(=O)Nc1ccccc1)C1CCCCC1` (centres undefined) reads 20500 (active); that for `CC(=O)Nc1cccc(Nc2ccc(C#N)cc2)c1`, 6880 (inactive); that for `Nc1ncnc2c1ncn2[C@@H]1O[C@H](C(=O)NCC(F)(F)F)[C@@H](O)[C@H]1O`, 5880 (inactive).
Next, `O=C(CSc1nnc(-c2ccc(NS(=O)(=O)c3ccccc3)cc2)o1)NCC1CCCO1` (centres undefined): 3540 (inactive).
For the molecule `N#Cc1ccc(-c2nc3c(Cl)cc(C(F)(F)F)cn3c2Cc2ccccc2C(F)(F)F)cc1`, the fluorescence intensity was 5560 (inactive).
Next, `O=C(O)CCC(=O)N(Cc1ccco1)c1nc(-c2ccccc2)cs1`: 22500 (active).
For the molecule `CCOc1c(Nc2cccc(Cl)c2)c(=O)c1=O`, the fluorescence intensity is 4070 (inactive).
The result for `O=C(NCc1ccccc1)C1C(=O)N(Cc2ccccc2)C(=O)C1C1(O)CCCC1` (centres undefined) reads 8420 (inactive); that for `O=C(NCCc1ccccn1)c1cccnc1Oc1ccc(Cl)cc1`, 5560 (inactive); that for `COc1ccccc1N1CCN(S(=O)(=O)c2ccc3c(c2)NC(=O)CS3)CC1`, 5880 (inactive).
The result for `CCSc1ccccc1C(=O)NCc1ccc(OC)cc1` reads 24300 (active); that for `O=C(Nc1ccc(Cl)cc1)C1Cc2c(-c3ccc4c(c3)OCO4)ccnc2O1` (centres undefined), 3410 (inactive).
The result for `c1ccc2c(NC3C4CC5CC(C4)CC3C5)nc(N3CCOCC3)nc2c1` (centres undefined) reads 4640 (inactive).
Regarding `O=C(NCc1ccc2c(c1)OCO2)c1ccc(Cl)s1`, the fluorescence intensity was 3620 (inactive).
Next, `Cc1ccc(S(=O)(=O)C(C#N)c2nc3ccccc3nc2N2CCCC2)cc1C` (centres undefined): 19400 (active); `Cc1cc(C(=O)Nc2nnc(C3CC3)s2)c(C)s1`: 5450 (inactive).
In the case of `CCCNC(=S)N1CCCC(c2nc3ccccc3[nH]2)C1` (centres undefined), the fluorescence intensity was 4060 (inactive).
The result for `COCCNC(=O)c1ccc(Cn2c(SCC(=O)NCC3CCCO3)nc3ccc(Br)cc3c2=O)cc1` (centres undefined) reads 5480 (inactive); that for `CN(C)CCNC(=O)c1cccc(-c2cnc3c(NC=O)cc(-c4cccc(C(F)(F)F)c4)cn23)c1`, 3700 (inactive).
Next, `CC(C)c1ccc(NC(=O)NC2CCCCC2)cc1`: 10400 (inactive); `COc1ccc(S(=O)(=O)NC(C)C(=O)N2CCCCCC2)cc1` (centres undefined): 3500 (inactive); `COc1ncnc2sc3c(c12)CCCC3`: 23600 (active).
The result for `O=C(CSc1ccc(-c2ccccc2)nn1)NCC1CCCO1` (centres undefined) reads 3400 (inactive); that for `COc1ccc(NC(=O)CCC(=O)Nc2nnc(C3CCCCC3)s2)cc1`, 5270 (inactive).
Take `CC1(C(=O)NS(=O)(=O)c2cccc(OC(F)F)c2)CCN1C(=O)C1CC1` (centres undefined): the fluorescence intensity is 3660 (inactive).
The result for `Cc1cc(C(=O)N2CCN(c3ccccn3)CC2)c(C)o1` reads 21600 (active); that for `CCOC(=O)C1(S(=O)(=O)c2ccc(Cl)cc2)CCN(Cc2ccccc2)CC1`, 22200 (active).
With `COc1ccc(N2C(=O)c3ccccc3NC2c2ccc(OC)c(CN3CCOCC3)c2)cc1` (centres undefined), the fluorescence intensity was 4330 (inactive).
Next, `CCOC(=O)C(C)Sc1nc2ccccc2c(=O)n1CC1CCCCC1` (centres undefined): 19900 (active).
Next, `Cc1cc(Br)ccc1NC(=O)CCCOc1cc(=O)n(C)c2ccccc12`: 3350 (inactive).
The result for `OC(c1nc2ccc(F)cc2[nH]1)C(O)c1nc2ccc(F)cc2[nH]1` (centres undefined) reads 3790 (inactive); that for `CCOC(=O)c1ccn(S(=O)(=O)c2ccc(C)cc2)c1-c1ccccc1`, 5920 (inactive); that for `Cc1nnc2sc(-c3ccco3)nn12`, 20800 (active).
Consider `COc1cc(F)ccc1-c1cc(C(=O)NCC2CCCCC2)[nH]n1`, for which the fluorescence intensity is 3000 (inactive).
